Results reported in the supplement of paper PMC8975748.
Structures can show the parent of a compound that is named as a salt.

The compounds below were run on Saccharomyces cerevisiae BY4741 SeMeCo community (assay: z-score of subpopulation abundance vs DMSO median, subpopulation auxotrophic for HU; higher = larger share of this subpopulation than in DMSO controls). Conditions: 10 µM; 24 h; SM minimal medium; subpopulation (auxotrophy): HU.
Procedure: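 Fluorescent four-plasmid SeMeCo (self-establishing metabolically cooperating S. cerevisiae BY4741 community; plasmids pH-mRuby2, pL-mWasabi, pU-eCFP, pM-TagRFP657) was grown 24 h in minimal SM medium with each Selleck FDA-approved drug at 10 µM in 384-well plates. Cells were fixed and imaged by high-content confocal microscopy. For each auxotrophic subpopulation (and the prototroph), a z-score gives the deviation from the DMSO vehicle-control population median.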

First: NCCc1c[nH]c2ccc(O)cc12 [Serotonin HCl]
Second: Cc1cc(O)ccc1Cl [Chlorocresol]
The “z-score of subpopulation abundance” value of the first is higher: -0.18 for the first, -1.07 for the second.

First: CCOC(=O)Nc1ccc(NCc2ccc(F)cc2)cc1N [Retigabine]
Second: Cc1cc(C(C#N)c2ccc(Cl)cc2)c(Cl)cc1NC(=O)c1cc(I)cc(I)c1O (centres undefined) [Closantel]
The “z-score of subpopulation abundance” value of the first is lower: -0.59 for the first, 0.25 for the second.

First: CCN(C)C(=O)Oc1cccc([C@H](C)N(C)C)c1 [Rivastigmine Tartrate]
Second: CN(C)C(=O)Oc1cccc([N+](C)(C)C)c1 [Neostigmine Bromide]
The “z-score of subpopulation abundance” value of the first is lower: -0.86 for the first, -0.26 for the second.

Compared with C[N+]1(C)[C@@H]2C[C@@H](OC(=O)[C@H](CO)c3ccccc3)C[C@H]1[C@@H]1O[C@@H]12 [Methscopolamine], CN1[C@@H]2C[C@@H](OC(=O)[C@H](CO)c3ccccc3)C[C@H]1[C@@H]1O[C@@H]12 [Scopolamine HBr] is lower in “z-score of subpopulation abundance” value: 0.7 for the first, -1.37 for the second.

Going from C=CN1CCCC1=O.II [Povidone iodine] to CC[C@@H](C(N)=O)N1CCCC1=O [Levetiracetam], the “z-score of subpopulation abundance” value falls from 1.56 to -0.75.

First: CN(C)[C@@H]1C(=O)C(C(N)=O)=C(O)[C@@]2(O)C(=O)C3=C(O)c4c(O)cccc4[C@@](C)(O)[C@H]3C[C@@H]12 [Tetracycline HCl]
Second: CN(C)[C@@H]1C(=O)C(C(N)=O)=C(O)[C@@]2(O)C(=O)C3=C(O)c4c(O)ccc(Cl)c4[C@@](C)(O)[C@H]3C[C@@H]12 [Chlortetracycline HCl]
The “z-score of subpopulation abundance” value of the first is higher: -0.3 for the first, -0.42 for the second.

Compared with COc1ccc2c(c1)[C@]13CCCC[C@@H]1[C@H](C2)N(C)CC3 [Dextromethorphan hydrobromide hydrate], COc1ccc(C(CN(C)C)C2(O)CCCCC2)cc1 (centres undefined) [Venlafaxine] is higher in “z-score of subpopulation abundance” value: -0.61 for the first, 0.4 for the second.

Going from Nc1ccncc1 [4-Aminopyridine] to Oc1cccc2cccnc12 [8-Hydroxyquinoline], the “z-score of subpopulation abundance” value falls from 0.52 to -1.16.

First: C=C(C)[C@H]1Cc2c(ccc3c2O[C@@H]2COc4cc(OC)c(OC)cc4[C@@H]2C3=O)O1 [Rotenone (Barbasco)]
Second: COc1cc2c(cc1OC)C1CC(=O)C(CC(C)C)CN1CC2 (centres undefined) [Tetrabenazine (Xenazine)]
The “z-score of subpopulation abundance” value of the first is higher: 1.02 for the first, -1.24 for the second.

First: C[C@@H]1CC[C@H]2[C@@H](C)C(=O)O[C@@H]3O[C@@]4(C)CC[C@@H]1[C@]32OO4 [Artemisinin]
Second: CC(=O)O[C@H]1C[C@@H]2CC[C@@H]3[C@H](CC[C@@]4(C)[C@H]3C[C@H]([N+]3(C)CCCCC3)[C@@H]4OC(C)=O)[C@@]2(C)C[C@@H]1[N+]1(C)CCCCC1 [Pancuronium dibromide]
The “z-score of subpopulation abundance” value of the first is higher: 0.58 for the first, -0.53 for the second.

Going from C[CH2][Hg][S]c1ccccc1C(=O)[O-].[Na+] [Thimerosal] to CC(NC(C)(C)C)C(=O)c1cccc(Cl)c1 (centres undefined) [Amfebutamone (Bupropion) HCl], the “z-score of subpopulation abundance” value falls from 6.59 to -0.9.

First: CC(C)(O)C(Cl)(Cl)Cl [Chlorobutanol]
Second: N#Cc1nn(-c2c(Cl)cc(C(F)(F)F)cc2Cl)c(N)c1[S+]([O-])C(F)(F)F (centres undefined) [Fipronil]
The “z-score of subpopulation abundance” value of the first is higher: 0.05 for the first, -0.37 for the second.

Going from CC[C@H]1CN2CC[C@]3(C(=O)Nc4ccccc43)[C@@H]2C[C@@H]1/C(=C\OC)C(=O)OC [Rhynchophylline] to CC[C@H]1[C@@H]2C[C@H]3[C@@H]4N(C)c5ccccc5[C@]45C[C@@H]([C@@H]2[C@H]5O)N3[C@@H]1O [Ajmaline], the “z-score of subpopulation abundance” value falls from 0.35 to -0.28.

Going from N[C@@H]1C[C@H]1c1ccccc1 [Tranylcypromine (2-PCPA) HCl] to O=C(O[C@H]1C[C@H]2CC[C@@H](C1)[N+]21CCCC1)C(O)(c1ccccc1)c1ccccc1 [Trospium chloride], the “z-score of subpopulation abundance” value falls from 0.44 to 0.09.

Compared with CN1c2ccccc2C(NCCCCCCC(=O)O)c2ccc(Cl)cc2S1(=O)=O (centres undefined) [Tianeptine sodium], O=c1[nH]c2ccccc2n1CCCN1CCC(n2c(=O)[nH]c3cc(Cl)ccc32)CC1 [Domperidone] is higher in “z-score of subpopulation abundance” value: -1.1 for the first, 0.86 for the second.

First: CN1C(=O)COc2c(C(=O)NC3CN4CCC3CC4)cc(Cl)cc21 (centres undefined) [Azasetron HCl]
Second: C[C@H]1O[C@H](O[C@H]2[C@H](O)[C@@H](O)[C@@H](O)[C@H](O)[C@@H]2O)[C@@H](N)C[C@@H]1NC(=N)C(=O)O [Kasugamycin hydrochloride]
The “z-score of subpopulation abundance” value of the first is lower: -0.34 for the first, -0.33 for the second.

First: CCCCCCCCCCCCCCCC[n+]1ccccc1 [Cetylpyridinium Chloride]
Second: COc1ccc(C(CN(C)C)C2(O)CCCCC2)cc1 (centres undefined) [Venlafaxine HCl]
The “z-score of subpopulation abundance” value of the first is higher: 16.1 for the first, -0.07 for the second.
